Experiment [1] addresses Agonist Androgen Response Element (ARE), AR (gene 367) (UniProt P10275). The experiment can be described thus: OT_AR_ARELUC_AG_1440: Odyssey Thera (OT) 24-hour CHO-K1 Luciferase Assay for Agonist Androgen Response Element (ARE) (AID 2283379). Put shortly: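 Gain-of-signal reporter endpoint: cells (CHO-K1, hamster) are treated 24 h, luciferin/ATP reagent added, and luminescence compared with DMSO baseline.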

Experiment [2] has as its target Bile acid receptor (Homo sapiens) (UniProt Q96RI1). The experiment can be described thus: OT_FXR_FXRSRC1_0480: Odyssey Thera (OT) 8-hour HEK293T Protein-Complementation Assay for Farnesoid X receptor/SRC-1 Co-activator (AID 2283383). Summed up: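 Binding of FXR to coactivator SRC-1 was read as fluorescence from a reconstituted split reporter in HEK293T cells, 8 h after chemical addition. Only increases in signal versus DMSO were fit.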

Experiment [3] shares this target. As to the kind of experiment: OT_FXR_FXRSRC1_1440: Odyssey Thera (OT) 24-hour HEK293T Protein-Complementation Assay for Farnesoid X receptor/SRC-1 Co-activator (AID 2283384). Put shortly: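 Protein-fragment complementation: FXR and SRC-1 fused to reporter fragments that reassemble on interaction, read by fluorescence intensity. Human HEK293T cells measured 24 h post-dose; positive-direction fit versus DMSO.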

For experiment [4], the target named is Retinoic acid receptor RXR-alpha (Homo sapiens) (UniProt P19793). The experiment can be described thus: OT_NURR1_NURR1RXRa_0480: Odyssey Thera (OT) 8-hour HEK293T Protein Complementation Assay for Nurr1/retinoid X receptor (RXR) (AID 2283385). Summed up:
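Interaction of Nurr1 with RXRα read as reconstituted reporter fluorescence in a HEK293T fragment-complementation system, 8 h post-treatment; increase over DMSO baseline analysed.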

The target is the same in experiment [5]. As to the kind of experiment: OT_NURR1_NURR1RXRa_1440: Odyssey Thera (OT) 24-hour HEK293T Protein Complementation Assay for Nurr1/retinoid X receptor (RXR) (AID 2283386). Put shortly: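 Gain in fluorescence, fitted relative to DMSO, reflects Nurr1–RXRα association in HEK293T cells after 24 h dosing. Bait and prey are each linked to a reporter-protein fragment that reassembles on interaction.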

For experiment [6], the target named is Peroxisome proliferator-activated receptor gamma (Homo sapiens) (UniProt P37231). As to the kind of experiment: OT_PPARg_PPARgSRC1_0480: Odyssey Thera (OT) 8-hour Protein-Complementation Assay for Peroxisome Proliferator-activated Receptor Gamma / SRC-1 Co-activator (AID 2283387).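 Further: nuclear to cytoplasmic split Venus YFP fluorescence ratio reporting PPARg SRC-1 interaction.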 Summed up:
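Protein-fragment complementation of split Venus YFP reports PPARg/SRC-1 interaction in HEK293T (transfected 48 h before treatment), exposed 8 h. Readout: N/C fluorescence ratio at 488 nm from imaging, Draq5 for segmentation, positive fit relative to DMSO.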

Experiment [7] shares this target. The experiment can be described thus: OT_PPARg_PPARgSRC1_1440: Odyssey Thera (OT) 24-hour Protein-Complementation Assay for Peroxisome Proliferator-activated Receptor Gamma/ SRC-1 Co-activator (AID 2283388).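 Further: nuclear to cytoplasmic ratio of reconstituted Venus YFP fluorescence in fixed imaged cells.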 Put shortly: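 Transient HEK293T, YFP fragments 1-158/159-239 (mutant IFP1/IFP2) fused to PPARg/SRC-1; 24 h dosing; fix 4% formaldehyde, Draq5; Opera imaging 488/635 nm; N/C ratio, gain vs DMSO.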

Experiment [8] is described as follows: CEETOX_H295R_11DCORT: CeeTox H295R High-throughput Steroidogenesis Assay for 11-Deoxycortisol (11DCORT) (AID 2283432; active means hit-call score of the fitted dose curve at least 0.9, where 1 is the maximum; inactive means score below 0.9;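 on AC50: 11-deoxycortisol secreted into the medium measured by LC-MS/MS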). The note with it: actives raise or lower the signal. Put shortly:
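Human adrenal H295R cells were prestimulated with 10 uM forskolin for 48 h, then exposed to test chemical (0.1% DMSO final) for 48 h. Medium 11-deoxycortisol was quantified by MTBE extraction and HPLC-MS/MS; bidirectional fitting relative to DMSO.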

A short description of experiment [9]: CEETOX_H295R_ANDR: CeeTox H295R High-throughput Steroidogenesis Assay for Androstenedione (ANDR) (AID 2283436; active means hit-call score of the fitted dose curve at least 0.9, where 1 is the maximum; inactive means score below 0.9). The note with it: actives raise or lower the signal. Put shortly:
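48 h chemical exposure, H295R cells, DMEM/F12 + ITS+ and Nu-Serum. Medium androstenedione: MTBE extraction, C18 reverse-phase HPLC, ESI+ MS/MS. Fit bidirectional vs DMSO; MTT viability in same wells.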

Experiment [10] is described as follows: CEETOX_H295R_CORTIC: CeeTox H295R High-throughput Steroidogenesis Assay for Corticosterone (CORTIC) (AID 2283437; active means hit-call score of the fitted dose curve at least 0.9, where 1 is the maximum; inactive means score below 0.9;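 further: corticosterone secreted into medium quantified by mass spectrometry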). The note with it: actives raise or lower the signal. Summed up:
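48 h forskolin (10 uM) prestim, then 48 h chemical exposure, final DMSO 0.1%. Readout: corticosterone in medium by LC-MS/MS after MTBE extraction. Gain/loss fit vs DMSO; MTT viability in same wells.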

The nature of experiment [11]: CEETOX_H295R_CORTISOL: CeeTox H295R High-throughput Steroidogenesis Assay for Cortisol (AID 2283438; active means hit-call score of the fitted dose curve at least 0.9, where 1 is the maximum; inactive means score below 0.9;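 further: cortisol secreted into medium quantified by LC-MS/MS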). The note with it: actives raise or lower the signal. Summed up:
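Cortisol measured by HPLC-MS/MS after MTBE extraction of medium from H295R cells exposed 48 h to chemical (0.1% DMSO), following 48 h prestimulation with 10 uM forskolin. Viability assessed by MTT in the same wells.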

The nature of experiment [12]: CEETOX_H295R_DOC: CeeTox H295R High-throughput Steroidogenesis Assay for DOC (AID 2283439; active means hit-call score of the fitted dose curve at least 0.9, where 1 is the maximum; inactive means score below 0.9). The note with it: actives raise or lower the signal. Summed up: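 11-Deoxycorticosterone quantified in medium by MTBE extraction and HPLC-MS/MS after 48 h chemical exposure (0.1% DMSO) of forskolin-primed (10 uM, 48 h) H295R cells. Same-well MTT viability; data fitted bidirectionally against DMSO.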

Experiment [13] can be described thus: CEETOX_H295R_OHPREG: CeeTox H295R High-throughput Steroidogenesis Assay for OH-Pregnenolone (OHPREG) (AID 2283434; active means hit-call score of the fitted dose curve at least 0.9, where 1 is the maximum; inactive means score below 0.9). The note with it: actives raise or lower the signal. Summed up: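 H295R, 10 uM forskolin pre-stim 48 h; test chemical 48 h, 0.1% DMSO final. MTBE extraction, reverse-phase C18 HPLC-ESI+ MS/MS of medium. Gain/loss vs DMSO; viability by MTT in same wells.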

Experiment [14] concerns the target Estrogen receptor beta (Homo sapiens) (UniProt Q92731). The experiment can be described thus: OT_ER_ERbERb_1440: Odyssey Thera (OT) 24-hour HEK293T Protein-Complementation Assay for Estrogen Receptor-beta/-beta Homodimer (AID 2283380).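 Further: scored as signal increase over DMSO baseline for both agonists and antagonists.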 Summed up: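 HEK293T cells stably expressing ER beta LBD (aa 310-547) homodimer fragment-complementation reporter, dosed 24 h. Cells formaldehyde-fixed, Draq5-stained; gain in nuclear (agonist) or nuclear plus cytoplasmic (antagonist) fluorescence versus DMSO read by laser scanning cytometry.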

Experiment [15] has as its target Estrogen receptor (Homo sapiens) (UniProt P03372). The experiment can be described thus: OT_ERa_GFPERaERE_0480: Odyssey Thera (OT) 8-hour HeLa Transcription Induction Assay for Estrogen Receptor (AID 2283381; active means hit-call score of the fitted dose curve at least 0.9, where 1 is the maximum; inactive means score below 0.9). Put shortly: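 Fluorescence microscopy with high-content image analysis measures ERE-driven GFP induction in HeLa cells at 8 h post-dose. Increases fitted against DMSO baseline.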

Experiment [16] has the same target. The experiment can be described thus: OT_ERa_GFPERaERE_0120: Odyssey Thera (OT) 2-hour HeLa Transcription Induction Assay for Estrogen Receptor (AID 2283382). Summed up:
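Fluorescence-microscopy images of the GFP-ERα/ERE reporter, scored by high-content image algorithms, give the readout. HeLa exposure lasted 2 h, and only signal increase over DMSO was fitted.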

Experiment [17] in a line: CEETOX_H295R_ESTRADIOL: CeeTox H295R High-throughput Steroidogenesis Assay for Estradiol (AID 2283440; active means hit-call score of the fitted dose curve at least 0.9, where 1 is the maximum; inactive means score below 0.9;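 further: estradiol secreted into medium quantified by LC-MS/MS after dansyl derivatisation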). The note with it: actives raise or lower the signal. Put shortly: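 Following OECD 456 with minor changes, H295R cells received 10 uM forskolin for 48 h and then test chemical for 48 h. Hormone output was read by HPLC-MS/MS, with cytotoxic concentrations diluted until MTT viability reached ≥70%.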

Drawing on PubChem BioAssay (EPA / NIEHS), this text covers outcome and AC50 for ten compounds.

Structures are written as SMILES. Several values for one entry are separate records, joined by “and”; a condition that tells them apart may be missing. Identical values can stand only once. Records with an inconclusive call do not appear. Some structures have more than one record in an assay (separate samples or runs), and their calls can disagree. Activity calls are given as the source filed them. How the source made its calls, unless noted: active means hit-call score of the fitted dose curve at least 0.9, where 1 is the maximum; inconclusive means response in the unintended direction; inactive means score below 0.9.

Sequence of Estrogen receptor (Homo sapiens) (P03372 whole entry, looked up): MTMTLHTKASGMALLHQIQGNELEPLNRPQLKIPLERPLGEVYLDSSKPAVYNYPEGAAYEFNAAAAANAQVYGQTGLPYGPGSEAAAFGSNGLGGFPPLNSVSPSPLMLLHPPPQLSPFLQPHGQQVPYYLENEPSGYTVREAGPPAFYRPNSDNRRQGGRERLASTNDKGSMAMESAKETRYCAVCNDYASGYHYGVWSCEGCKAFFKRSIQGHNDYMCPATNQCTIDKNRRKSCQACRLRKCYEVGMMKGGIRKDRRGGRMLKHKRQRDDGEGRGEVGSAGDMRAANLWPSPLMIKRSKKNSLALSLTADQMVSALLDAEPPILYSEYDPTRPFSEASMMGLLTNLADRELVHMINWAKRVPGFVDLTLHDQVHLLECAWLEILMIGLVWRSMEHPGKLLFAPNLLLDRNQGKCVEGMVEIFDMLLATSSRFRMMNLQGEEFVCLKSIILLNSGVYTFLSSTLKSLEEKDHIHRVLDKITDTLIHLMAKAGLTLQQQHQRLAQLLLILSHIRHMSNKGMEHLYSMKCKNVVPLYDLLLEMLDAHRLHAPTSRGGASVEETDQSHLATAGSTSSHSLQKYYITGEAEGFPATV
Sequence of Retinoic acid receptor RXR-alpha (Homo sapiens) (P19793 whole entry, looked up, the tested form may be a part): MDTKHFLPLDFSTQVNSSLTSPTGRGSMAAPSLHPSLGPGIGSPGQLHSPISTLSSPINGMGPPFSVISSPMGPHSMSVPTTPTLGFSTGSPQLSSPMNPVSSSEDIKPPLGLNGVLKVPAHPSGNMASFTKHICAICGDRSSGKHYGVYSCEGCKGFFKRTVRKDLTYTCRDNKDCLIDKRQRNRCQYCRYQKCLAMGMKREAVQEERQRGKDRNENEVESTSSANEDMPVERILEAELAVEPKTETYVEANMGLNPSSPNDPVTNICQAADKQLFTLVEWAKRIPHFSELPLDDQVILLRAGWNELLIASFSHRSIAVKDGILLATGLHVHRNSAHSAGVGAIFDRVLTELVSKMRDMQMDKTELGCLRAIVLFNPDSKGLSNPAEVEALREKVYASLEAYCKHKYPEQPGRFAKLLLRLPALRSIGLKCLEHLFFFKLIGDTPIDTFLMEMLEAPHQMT
Sequence of Peroxisome proliferator-activated receptor gamma (Homo sapiens) (P37231 whole entry, looked up, the tested form may be a part): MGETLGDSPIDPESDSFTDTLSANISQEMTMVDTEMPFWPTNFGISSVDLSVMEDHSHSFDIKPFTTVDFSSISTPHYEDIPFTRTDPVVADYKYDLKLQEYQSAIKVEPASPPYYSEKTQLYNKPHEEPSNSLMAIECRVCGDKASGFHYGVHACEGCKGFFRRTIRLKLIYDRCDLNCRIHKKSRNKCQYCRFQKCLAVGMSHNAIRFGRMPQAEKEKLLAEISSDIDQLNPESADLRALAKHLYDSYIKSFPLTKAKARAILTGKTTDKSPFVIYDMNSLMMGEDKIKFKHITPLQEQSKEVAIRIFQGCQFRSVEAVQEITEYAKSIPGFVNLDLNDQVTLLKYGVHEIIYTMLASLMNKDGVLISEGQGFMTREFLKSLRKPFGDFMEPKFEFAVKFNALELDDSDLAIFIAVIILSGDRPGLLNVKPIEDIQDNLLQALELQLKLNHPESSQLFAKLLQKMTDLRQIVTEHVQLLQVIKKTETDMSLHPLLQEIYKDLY
Sequence of Estrogen receptor beta (Homo sapiens) (Q92731 whole entry, looked up, the tested form may be a part): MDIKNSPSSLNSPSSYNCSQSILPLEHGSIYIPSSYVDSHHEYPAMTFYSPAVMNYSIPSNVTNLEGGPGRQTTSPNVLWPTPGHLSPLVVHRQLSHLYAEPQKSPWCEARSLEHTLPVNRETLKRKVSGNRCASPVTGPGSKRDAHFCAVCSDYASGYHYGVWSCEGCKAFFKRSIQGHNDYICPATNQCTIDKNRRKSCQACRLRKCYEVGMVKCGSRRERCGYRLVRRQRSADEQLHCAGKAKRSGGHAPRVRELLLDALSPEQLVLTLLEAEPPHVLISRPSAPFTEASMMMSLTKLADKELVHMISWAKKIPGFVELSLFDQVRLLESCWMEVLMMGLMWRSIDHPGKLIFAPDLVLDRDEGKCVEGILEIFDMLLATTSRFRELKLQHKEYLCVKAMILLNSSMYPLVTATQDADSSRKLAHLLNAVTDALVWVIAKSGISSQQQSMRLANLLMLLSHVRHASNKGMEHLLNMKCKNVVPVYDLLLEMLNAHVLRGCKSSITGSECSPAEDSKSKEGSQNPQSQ
Sequence of Bile acid receptor (Homo sapiens) (Q96RI1 whole entry, looked up): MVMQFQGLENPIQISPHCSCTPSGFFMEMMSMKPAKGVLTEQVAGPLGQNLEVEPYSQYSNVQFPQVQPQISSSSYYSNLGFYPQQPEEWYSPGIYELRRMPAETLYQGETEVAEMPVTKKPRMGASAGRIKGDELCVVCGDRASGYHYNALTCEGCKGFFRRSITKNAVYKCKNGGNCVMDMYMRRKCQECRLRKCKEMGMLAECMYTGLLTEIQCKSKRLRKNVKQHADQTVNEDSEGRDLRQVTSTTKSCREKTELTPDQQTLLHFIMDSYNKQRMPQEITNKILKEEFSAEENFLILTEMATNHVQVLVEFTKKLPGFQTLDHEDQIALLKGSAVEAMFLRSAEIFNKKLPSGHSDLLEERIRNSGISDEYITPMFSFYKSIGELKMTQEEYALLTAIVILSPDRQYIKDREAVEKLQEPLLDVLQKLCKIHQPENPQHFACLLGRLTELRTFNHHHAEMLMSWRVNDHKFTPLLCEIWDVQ
Sequence of Agonist Androgen Response Element (ARE), AR (gene 367) (P10275 whole entry, looked up): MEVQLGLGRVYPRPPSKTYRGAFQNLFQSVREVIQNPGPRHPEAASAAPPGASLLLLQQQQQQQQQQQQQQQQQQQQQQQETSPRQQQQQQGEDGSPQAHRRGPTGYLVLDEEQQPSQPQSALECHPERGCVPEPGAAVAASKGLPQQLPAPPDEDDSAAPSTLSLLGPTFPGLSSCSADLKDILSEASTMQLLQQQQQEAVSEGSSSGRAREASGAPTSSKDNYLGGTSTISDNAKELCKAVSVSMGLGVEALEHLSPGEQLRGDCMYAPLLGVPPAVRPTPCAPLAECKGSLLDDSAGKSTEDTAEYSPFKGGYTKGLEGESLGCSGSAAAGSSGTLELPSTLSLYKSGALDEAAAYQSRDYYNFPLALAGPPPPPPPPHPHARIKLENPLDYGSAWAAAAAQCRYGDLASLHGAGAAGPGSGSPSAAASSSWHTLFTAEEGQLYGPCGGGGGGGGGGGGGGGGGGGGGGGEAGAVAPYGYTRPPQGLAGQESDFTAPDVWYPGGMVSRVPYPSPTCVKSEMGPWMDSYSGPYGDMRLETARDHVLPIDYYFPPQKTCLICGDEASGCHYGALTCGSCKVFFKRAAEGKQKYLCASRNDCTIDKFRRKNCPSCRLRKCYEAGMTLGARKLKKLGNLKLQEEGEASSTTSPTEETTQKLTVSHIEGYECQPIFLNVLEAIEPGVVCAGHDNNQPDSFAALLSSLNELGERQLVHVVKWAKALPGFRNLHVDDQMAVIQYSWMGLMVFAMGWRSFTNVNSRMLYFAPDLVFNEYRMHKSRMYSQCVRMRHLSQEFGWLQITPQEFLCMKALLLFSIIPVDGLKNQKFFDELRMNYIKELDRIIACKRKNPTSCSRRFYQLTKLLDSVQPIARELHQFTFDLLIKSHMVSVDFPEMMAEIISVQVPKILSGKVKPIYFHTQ

As to `O=c1c(-c2ccc(O)cc2)coc2cc(O)cc(O)c12`, the compound was classed as inactive in experiment [1], in experiment [2], in experiment [3], in experiment [4], in experiment [5] and in experiment [6]. Further, the outcome in experiment [7] and in experiment [10] was inactive. Further, the AC50 in experiment [2] is 12.5 µM (active) and 11.5 µM (active) and 13.4 µM (active); in experiment [3], 18.9 µM (active) and 20.5 µM (active) and 18.6 µM (active); in experiment [4] it was 29 µM (active) [middle of 4 runs]; in experiment [8] it was 11.9 µM (active); in experiment [9], 14.1 µM (active); in experiment [11] it was 12.4 µM (active). Also, in [12], the AC50 is 4.44 µM (active).
For `C[C@]12CC[C@@H]3c4ccc(O)cc4CC[C@H]3[C@@H]1CC[C@H]2O`, the compound was called inactive in [4], in experiment [5], in [6] and in experiment [7]. The AC50 was 3.52 µM (active) in experiment [8]; 1.22 µM (active) in experiment [13]; 2.13 µM (active) in experiment [10]; 2.17 µM (active) in experiment [11]; 3.31 µM (active) in [12].
Turning to `CCO[Si](CCCNC(N)=O)(OCC)OCC`, the compound was called inactive in experiment [14], in experiment [15], in experiment [16], in [3], in [4] and in experiment [6]. Further, the compound was classed as inactive in [7].
For the compound `Cc1ccc2oc(CN(Cc3ccccc3)C(=O)Nc3c(F)cc(F)cc3F)c(-c3ccc(Cl)cc3)c2c1`, the call in experiment [14], in experiment [15], in experiment [16], in [2], in experiment [3] and in [6] was inactive. The compound was classed as inactive in [7], in experiment [8], in [13], in [10], in experiment [11] and in experiment [17]. Also, the AC50 in experiment [12] was 1.36 µM (active).
With `CCCCCCCCCCCCO`, the outcome in experiment [14], in experiment [15], in experiment [16], in [2], in experiment [3] and in experiment [4] was inactive. The result in [6] and in [7] was inactive.
Consider `c1ccc2n[nH]nc2c1`, for which the compound was classed as inactive in experiment [14], in experiment [4], in experiment [5], in experiment [6] and in experiment [7].
For `CC1=CC(=O)/C(=C(/C)O)C(=O)O1`, the outcome in experiment [14], in experiment [15], in experiment [16], in experiment [2], in [3] and in [4] was inactive. For the same compound, the result in [5], in experiment [6] and in [7] was inactive.
As to `O=C(O)c1ccccc1C(=O)OCc1ccccc1`, the compound was called inactive in [15], in experiment [16], in experiment [3], in experiment [4], in experiment [5] and in experiment [6]. In addition, in experiment [7], the result was inactive.
Turning to `CCN(Cc1cccc(S(=O)(=O)O)c1)c1ccc(C(=C2C=CC(=[N+](CC)Cc3cccc(S(=O)(=O)O)c3)C=C2)c2ccccc2S(=O)(=O)[O-])cc1`, the compound was called inactive in experiment [14], in experiment [15], in experiment [16], in experiment [2], in experiment [4] and in [5]. The compound was called inactive in experiment [6] and in experiment [7]. The AC50 in experiment [5] is 46.6 µM (active).
With `CCCCCCCCOc1ccc(C(=O)c2ccccc2)c(O)c1`, the compound was classed as inactive in experiment [15], in experiment [16], in experiment [2], in experiment [3], in experiment [4] and in experiment [6]. Also, the outcome in experiment [7] was inactive.
